The source of these data is the supplement of paper PMC11219838.

SMILES strings stand for the structures.

This assay has as its system Caenorhabditis elegans L1 (N2). Nature of the assay: survival and reproduction score of C. elegans L1 (0: 0-10 living worms, 1: 11-20, 2: 21-50, 3: >50, 4: overgrown) (score 0-4); higher = more worms, less nematicidal, active = 1 or less; extreme values may be limits of the assay. The note with it: 60 µM; 6 days; temperature: 20 °C. A digest of the protocol: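 Each 96-well well received about 20 synchronized N2 L1 worms of C. elegans, E. coli HB101 and liquid NGM, plus compound pinned to 60 µM final (0.6% v/v DMSO). Sealed plates were incubated with shaking at 200 rpm, 20 °C, for 6 days. Survival and reproduction were rated under a dissection microscope as an ordinal score of living worms per well, averaged across biological replicates. The scale spanned 0 (0–10 worms) to 4 (overgrown, starved), and there were two replicates.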
As for `COc1ccc(-c2noc(C3CCCCC3)n2)cc1`, the “survival and reproduction score” value was 4 (inactive). In the case of `Clc1ccc(-c2nc(-c3ccncc3)no2)cc1` it was 0.5 (active). As to `O=C(Nc1ccccc1-c1nc(-c2ccncc2)no1)c1ccccc1Cl`, the “survival and reproduction score” value is 4 (inactive).

For `CC(C)(Oc1ccc(Cl)cc1)c1nc(-c2ccncc2)no1`, the “survival and reproduction score” value is 0.5 (active). In the case of `Cc1cc(OCc2nc(-c3ccc(NC(=O)c4ccc5c(c4)OCO5)cc3)no2)ccc1Cl` it was 4 (inactive). On to `COc1ccc(-c2noc(-c3ccc(Br)cc3)n2)cc1`, for which the “survival and reproduction score” value is 0 (active).

As to `COc1cccc(-c2noc(COc3cccc(C)c3)n2)c1`, the “survival and reproduction score” value is 4 (inactive). In the case of `COc1ccccc1-c1nc(-c2ccc(Br)cc2)no1` it was 4 (inactive). In the case of `COc1ccc(-c2noc(COc3ccc(Cl)c(C)c3)n2)cc1` it was 4 (inactive); in that of `O=C(Nc1ccccc1-c1nc(-c2cccnc2)no1)c1cc2ccccc2o1`, 4 (inactive). In the case of `COc1nc(C)ccc1-c1noc(-c2ccc(Cl)cc2)n1` it was 4 (inactive); in that of `CCCc1ccc(-c2ccc(-c3nc(-c4ccccn4)no3)cc2)cc1`, 4 (inactive). On to `Clc1cc(Br)ccc1OCc1nc(-c2ccccc2)no1`, for which the “survival and reproduction score” value was 4 (inactive). In the case of `CCn1c(SCc2ccc(OC)cc2)nnc1-c1ccco1` it was 4 (inactive). `COc1ccc(C)cc1NC(=O)CSc1nnc(-c2ccc(Br)cc2)o1`: the “survival and reproduction score” value is 4 (inactive). Turning to `COc1ccccc1-c1nnc(SCc2ccccc2C#N)o1`, the “survival and reproduction score” value was 4 (inactive).

On to `Cc1cccc(OC(C)c2nc(-c3ccncc3)no2)c1` (centres undefined), for which the “survival and reproduction score” value was 4 (inactive). In the case of `Cc1cccc(-c2noc(-c3ccc(C)cc3Cl)n2)c1` it was 4 (inactive); in that of `O=C(CSc1nnc(-c2ccc(Cl)cc2)o1)NCc1ccccc1`, 4 (inactive).
